Measured potencies and affinities stand elsewhere. Unmarked numbers belong to inactive results.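 How the source made its calls: active means polarization signal falls with dose and the fitted half-maximal concentration is at or below ten times the sample's top valid dose; inconclusive means flat curve at 30 to 70% inhibition, or poor fit; inactive means signal rises, flat within 30%, or potency beyond limit.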
What follows are molecules tested against Golgi-associated PDZ and coiled-coil motif-containing protein (Homo sapiens) (UniProt Q9HD26) (assay: potency against CAL PDZ-peptide interaction – biochemical, fluorescence polarization, Cerulean-tagged CAL PDZ, cherry-picks, dose response (AID 504773;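 further: 0% = DMSO neutral wells and -100% = excess unlabeled competitor peptide wells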)). Conditions: CAL PDZ-peptide binding, 1 h; series mostly up to 50 µM; activity change, negative = inhibition: at the top concentration.

| SMILES | activity change, negative = inhibition [%] |
| --- | --- |
| Oc1ccc(/C=N\Nc2nncc(-c3ccccc3)n2)cc1 | 22.7 |
| CCOc1ccc(S(=O)(=O)N2CCCCC2)c(C)c1C | -5.43 |
| CCC(C)NC(=O)C1CCCN(C(=O)Nc2ccc(F)cc2)C1 (configuration not stated) | 19.3 |
| CCN1CCN(S(=O)(=O)c2ccc(OC)c3ccccc23)CC1 | 7.59 |
| COc1ccc(/C=N/NC(=O)c2cccc(C(F)(F)F)c2)cc1 | 19.1 |
| Cc1nn(C)c(C)c1S(=O)(=O)N1CCC(CO)(CC2CCCCO2)CC1 (configuration not stated) | -8.34 |
| CCN(CC)S(=O)(=O)c1ccc2nc(NC(=O)c3ccco3)sc2c1 | -28.5 |
| COCCCNC(=O)c1c[nH]c2ccc(S(=O)(=O)N3CCC(C)CC3)cc2c1=O | 32 |
| CCN1C(=O)CS/C1=N\S(=O)(=O)c1ccc(Cl)cc1 | 17 |
| O=C(CCc1nc(-c2ccc(Cl)cc2)no1)NC1CCCCC1 | 8.13 |
| CCN(CC(=O)Nc1cc(Cl)cc(Cl)c1)CC(=O)NC1CCS(=O)(=O)C1 (configuration not stated) | -16.5 |
| CC(CN1CCCC1)OC(=O)C(c1ccccc1)c1ccccc1 (configuration not stated) | -30.8 |
| CC1CCCN(C(=O)Cc2cccc3ccccc23)C1 (configuration not stated) | 9.32 |
| Cc1ccc(C(=O)NC(=S)N2CCN(c3cc(C)ccc3C)CC2)cc1 | -8.14 |
| C=CCN1C(=O)/C(=C/c2ccsc2)SC1=S | -19.4 |
| COc1ccc(C2/C(=C(/O)c3ccc(C)cc3)C(=O)C(=O)N2C)c(OC)c1 (configuration not stated) | -22.7 |
| CS(=O)(=O)c1ccc(Cl)c(NC(=O)COC(=O)c2c(Cl)cccc2Cl)c1 | -13.4 |
| C[C@H](NC(=O)c1ccccc1Cl)C(=O)NCc1cccs1 | -55.6 |
| O=C(c1cc2cc([N+](=O)[O-])ccc2oc1=O)N1CCN(C2CCCCC2)CC1 | 24.9 |

| SMILES | activity change, negative = inhibition [%] |
| --- | --- |
| CCOc1ccc(C2=Nn3c(nnc3-c3ccco3)SC2)cc1 | 1 |
| O=S(=O)(/N=C(/Nc1ccc(Cl)c(S(=O)(=O)N2CCOCC2)c1)c1ccc(F)cc1)c1ccccc1 | -11 |
| CCc1nc2ccccc2c(C(=O)Oc2cccc3cccnc23)c1C | 9.12 |
| CC(=O)Nc1cc(NC(C)=O)cc(C(=O)OCC(=O)Nc2ccc(S(=O)(=O)NC3=NCCCCC3)cc2)c1 | 19 |
| CN(Cc1nccn1C)C(=O)c1cc(COc2ccc3ncccc3c2)on1 | 16.5 |
| C=CCOc1c(Cl)cc(CNn2cn[nH]c2=S)cc1OC | 29.5 |
| COCC(=O)NNC(=O)c1ccc(OC)cc1 | 13.7 |
| CCCCC(CCC(=O)Nc1nccs1)C(=O)O (configuration not stated) | 25.2 |
| COc1cc(NC(=O)c2cccs2)ccc1NC(=O)c1ccccc1Cl | 2.7 |
| O=C(NNC(=O)c1c(F)cccc1F)c1sccc1-n1cccc1 | 12.1 |
| CCNC(=S)N1CCc2cc(OC)c(OC)cc2C1COc1ccc(OC)cc1 (configuration not stated) | 19.7 |
| O=C(CCCn1c(=S)[nH]c2cc3c(cc2c1=O)OCO3)N1CCN(c2ccc(Cl)cc2)CC1 | 16.6 |
| Cc1c(Cl)c(C(=O)N2CCCC2)nn1C | -31.7 |
| COc1ccc(CN2CCCC(N3CCN(c4cccc(Cl)c4)CC3)C2)cc1OC (configuration not stated) | 1.02 |
| O=C(NCCc1ccccc1)C1CCC(=O)N(CCCN2CCCC2=O)C1 (configuration not stated) | 22.9 |
| CCOC(=O)C1(Cc2cccc(Cl)c2)CCCN(C(=O)c2cccc(C)n2)C1 (configuration not stated) | 22.9 |
| Cc1ccc(CNC2CCCCC2)s1 | -7.68 |
| FC(F)(F)c1cc(-c2cccs2)nc2ncnn12 | -9.28 |

Source: PubChem BioAssay AID504773 (Broad Institute, 2011)
